# Experiments:
# Assay in all cases: DAPPL (digital affinity profiling via proximity ligation, sequencing); 10 mM Tris-HCl pH 7.5, 50 mM NaCl, 1 mM DTT, 4% glycerol, room temperature, 30 min; GST-TFs on glutathione beads, 16-mer random dsDNA library, 0.1% formaldehyde crosslink after washing; high values mean tight binding
# [1] = target: T1, FEV (Homo sapiens, UniProt Q99581 1-238); conditions: protein: recombinant; tags: N-terminal GST; dsDNA, one strand shown
# T1 sequence: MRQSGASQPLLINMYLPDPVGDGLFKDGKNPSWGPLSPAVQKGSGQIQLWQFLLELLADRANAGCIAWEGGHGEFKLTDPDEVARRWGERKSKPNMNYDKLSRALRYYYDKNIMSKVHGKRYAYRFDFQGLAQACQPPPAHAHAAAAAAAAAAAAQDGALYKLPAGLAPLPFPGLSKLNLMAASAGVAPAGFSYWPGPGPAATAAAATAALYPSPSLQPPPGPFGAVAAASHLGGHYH
# Summary of the method: (§1)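 GST fusions of human transcription factors were expressed in yeast and captured with glutathione beads. Once given DNA barcodes and pooled alongside a tag-only sample, they were incubated for 30 min at room temperature with 200 nmole of a random double-stranded 16-mer DNA library in Tris/NaCl/DTT/glycerol buffer, then washed, crosslinked (0.1% formaldehyde), proximity-ligated, PCR-amplified and sequenced on an Illumina NextSeq500. The binding signal of each hexamer is its read frequency for a factor divided by its frequency for the tag-only sample.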
# [2] = target: ETV5 (Homo sapiens, UniProt P41161 1-510); conditions: protein: recombinant; tags: N-terminal GST; dsDNA, one strand shown
# Sequence of ETV5 (P41161 whole entry): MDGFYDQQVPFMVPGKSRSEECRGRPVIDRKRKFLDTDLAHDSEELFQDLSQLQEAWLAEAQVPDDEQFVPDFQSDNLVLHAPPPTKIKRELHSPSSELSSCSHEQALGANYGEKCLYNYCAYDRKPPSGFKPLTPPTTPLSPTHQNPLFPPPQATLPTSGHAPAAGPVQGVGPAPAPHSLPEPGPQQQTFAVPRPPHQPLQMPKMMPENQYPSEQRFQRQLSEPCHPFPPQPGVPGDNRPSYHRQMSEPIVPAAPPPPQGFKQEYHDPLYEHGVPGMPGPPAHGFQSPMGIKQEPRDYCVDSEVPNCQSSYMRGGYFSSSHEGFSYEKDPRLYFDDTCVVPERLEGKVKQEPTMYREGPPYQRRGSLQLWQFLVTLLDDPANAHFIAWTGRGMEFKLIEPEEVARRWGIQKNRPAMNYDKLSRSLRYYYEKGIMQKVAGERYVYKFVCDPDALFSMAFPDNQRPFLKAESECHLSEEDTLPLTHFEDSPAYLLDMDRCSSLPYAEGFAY
# Summary of the method: as §1
# [3] = target: HSF1 (Homo sapiens, UniProt Q00613 1-529); conditions: protein: recombinant; tags: N-terminal GST; chain copies: 3; dsDNA, one strand shown
# Sequence of HSF1 (Q00613 whole entry): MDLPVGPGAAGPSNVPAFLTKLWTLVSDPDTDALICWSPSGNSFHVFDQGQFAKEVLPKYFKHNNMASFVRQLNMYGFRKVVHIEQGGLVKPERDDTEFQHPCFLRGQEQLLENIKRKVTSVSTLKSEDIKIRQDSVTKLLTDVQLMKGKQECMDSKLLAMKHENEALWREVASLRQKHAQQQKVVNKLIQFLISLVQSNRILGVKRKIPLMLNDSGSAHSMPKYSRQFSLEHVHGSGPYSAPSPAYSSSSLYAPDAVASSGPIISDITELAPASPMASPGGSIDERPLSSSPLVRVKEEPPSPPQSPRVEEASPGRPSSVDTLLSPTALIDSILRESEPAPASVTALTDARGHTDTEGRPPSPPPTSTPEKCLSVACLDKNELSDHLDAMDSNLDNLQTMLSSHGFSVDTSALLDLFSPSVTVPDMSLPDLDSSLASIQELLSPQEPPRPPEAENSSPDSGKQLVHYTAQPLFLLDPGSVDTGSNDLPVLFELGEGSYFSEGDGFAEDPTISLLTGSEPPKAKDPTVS
# Summary of the method: as §1
# [4] = target: T2, SPIC (Homo sapiens, UniProt Q8N5J4 1-248); conditions: protein: recombinant; tags: N-terminal GST; dsDNA, one strand shown
# T2 sequence: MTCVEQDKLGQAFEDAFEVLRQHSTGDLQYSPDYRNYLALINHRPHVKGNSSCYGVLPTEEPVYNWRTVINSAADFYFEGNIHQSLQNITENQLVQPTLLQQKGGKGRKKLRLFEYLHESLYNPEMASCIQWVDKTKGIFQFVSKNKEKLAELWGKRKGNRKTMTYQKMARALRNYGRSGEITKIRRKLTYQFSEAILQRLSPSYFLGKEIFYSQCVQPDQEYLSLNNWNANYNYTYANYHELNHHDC
# Summary of the method: as §1
# [5] = target: ELF4 (Homo sapiens, UniProt Q99607 1-663); conditions: protein: recombinant; tags: N-terminal GST; dsDNA, one strand shown
# Sequence of ELF4 (Q99607 whole entry): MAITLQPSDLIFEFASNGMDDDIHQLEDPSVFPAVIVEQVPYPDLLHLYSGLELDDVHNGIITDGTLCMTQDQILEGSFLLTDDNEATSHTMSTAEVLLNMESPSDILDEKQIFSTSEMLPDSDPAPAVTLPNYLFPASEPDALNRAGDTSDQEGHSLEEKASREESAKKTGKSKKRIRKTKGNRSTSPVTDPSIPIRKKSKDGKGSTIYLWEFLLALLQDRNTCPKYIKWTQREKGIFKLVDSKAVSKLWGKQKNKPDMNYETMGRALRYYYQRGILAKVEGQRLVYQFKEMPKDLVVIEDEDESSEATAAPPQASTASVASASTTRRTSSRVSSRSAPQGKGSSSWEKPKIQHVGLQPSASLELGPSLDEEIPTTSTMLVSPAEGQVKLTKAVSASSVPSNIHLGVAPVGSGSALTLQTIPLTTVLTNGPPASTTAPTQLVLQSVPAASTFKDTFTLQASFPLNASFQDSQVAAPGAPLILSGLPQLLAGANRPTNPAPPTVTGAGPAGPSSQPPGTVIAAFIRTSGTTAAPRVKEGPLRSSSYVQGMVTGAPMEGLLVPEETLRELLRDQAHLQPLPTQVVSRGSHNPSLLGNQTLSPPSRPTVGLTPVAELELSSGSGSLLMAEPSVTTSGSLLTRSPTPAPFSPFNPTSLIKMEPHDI
# Summary of the method: as §1
# [6] = target: T3, ELK4 (Homo sapiens, UniProt P28324-2 1-405); conditions: protein: recombinant; tags: N-terminal GST; dsDNA, one strand shown
# T3 sequence: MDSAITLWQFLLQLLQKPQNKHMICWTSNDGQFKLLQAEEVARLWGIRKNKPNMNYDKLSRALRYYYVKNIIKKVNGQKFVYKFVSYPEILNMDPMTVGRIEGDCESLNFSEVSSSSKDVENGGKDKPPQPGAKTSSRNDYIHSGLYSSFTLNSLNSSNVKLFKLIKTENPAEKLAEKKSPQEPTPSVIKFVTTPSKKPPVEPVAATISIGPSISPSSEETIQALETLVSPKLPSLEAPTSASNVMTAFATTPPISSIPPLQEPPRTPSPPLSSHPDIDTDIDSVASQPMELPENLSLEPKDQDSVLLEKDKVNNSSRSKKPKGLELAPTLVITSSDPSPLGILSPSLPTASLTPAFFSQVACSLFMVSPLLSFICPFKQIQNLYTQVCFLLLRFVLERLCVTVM
# Summary of the method: as §1
# [7] = target: T4, ETV2 (Homo sapiens, UniProt O00321 1-342); conditions: protein: recombinant; tags: N-terminal GST; dsDNA, one strand shown
# T4 sequence: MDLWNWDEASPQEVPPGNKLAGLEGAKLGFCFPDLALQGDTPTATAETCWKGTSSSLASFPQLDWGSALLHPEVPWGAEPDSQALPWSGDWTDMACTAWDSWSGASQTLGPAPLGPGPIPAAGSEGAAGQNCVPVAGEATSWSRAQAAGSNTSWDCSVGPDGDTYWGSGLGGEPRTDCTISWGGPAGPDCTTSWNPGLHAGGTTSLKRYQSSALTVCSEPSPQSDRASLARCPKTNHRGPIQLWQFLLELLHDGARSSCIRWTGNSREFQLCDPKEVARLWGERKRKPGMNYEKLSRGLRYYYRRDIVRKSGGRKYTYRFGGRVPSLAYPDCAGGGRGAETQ
# Summary of the method: as §1
# [8] = target: T5, ELF3 (Homo sapiens, UniProt P78545 1-371); conditions: protein: recombinant; tags: N-terminal GST; dsDNA, one strand shown
# T5 sequence: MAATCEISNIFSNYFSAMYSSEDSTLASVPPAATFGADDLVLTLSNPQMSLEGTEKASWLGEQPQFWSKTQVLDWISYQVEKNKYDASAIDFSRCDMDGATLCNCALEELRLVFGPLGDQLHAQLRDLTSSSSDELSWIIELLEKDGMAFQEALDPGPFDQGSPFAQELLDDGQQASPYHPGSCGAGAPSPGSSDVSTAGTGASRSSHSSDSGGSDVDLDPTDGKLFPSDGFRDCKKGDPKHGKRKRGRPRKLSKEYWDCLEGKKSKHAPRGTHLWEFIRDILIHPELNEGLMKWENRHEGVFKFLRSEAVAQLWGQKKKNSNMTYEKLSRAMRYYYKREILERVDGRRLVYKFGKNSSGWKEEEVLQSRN
# Summary of the method: as §1
# [9] = target: CRX (Homo sapiens, UniProt O43186 1-299); conditions: protein: recombinant; tags: N-terminal GST; dsDNA, one strand shown
# Sequence of CRX (O43186 whole entry): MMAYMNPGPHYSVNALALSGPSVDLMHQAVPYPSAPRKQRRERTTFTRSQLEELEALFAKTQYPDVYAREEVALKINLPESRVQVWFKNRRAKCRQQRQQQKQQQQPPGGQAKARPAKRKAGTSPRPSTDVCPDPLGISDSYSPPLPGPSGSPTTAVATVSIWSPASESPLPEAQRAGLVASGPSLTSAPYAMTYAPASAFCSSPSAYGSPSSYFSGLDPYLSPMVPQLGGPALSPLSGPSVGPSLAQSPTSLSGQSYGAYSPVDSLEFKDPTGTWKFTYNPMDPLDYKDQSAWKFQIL
# Summary of the method: as §1
# [10] = target: ETV1 (Homo sapiens, UniProt P50549 1-477); conditions: protein: recombinant; tags: N-terminal GST; dsDNA, one strand shown
# Sequence of ETV1 (P50549 whole entry): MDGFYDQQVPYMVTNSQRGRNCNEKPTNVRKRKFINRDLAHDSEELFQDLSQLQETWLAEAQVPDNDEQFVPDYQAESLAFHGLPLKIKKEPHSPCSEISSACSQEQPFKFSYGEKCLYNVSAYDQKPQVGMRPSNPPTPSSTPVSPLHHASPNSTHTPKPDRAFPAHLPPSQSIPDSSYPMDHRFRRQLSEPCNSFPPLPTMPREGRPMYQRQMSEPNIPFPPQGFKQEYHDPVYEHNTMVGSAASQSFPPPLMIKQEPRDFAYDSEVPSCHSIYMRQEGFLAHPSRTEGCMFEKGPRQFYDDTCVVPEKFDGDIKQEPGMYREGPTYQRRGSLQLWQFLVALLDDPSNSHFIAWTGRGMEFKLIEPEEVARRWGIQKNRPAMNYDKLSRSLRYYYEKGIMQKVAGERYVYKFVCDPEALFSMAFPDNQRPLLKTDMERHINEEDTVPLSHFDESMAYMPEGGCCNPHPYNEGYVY
# Summary of the method: as §1
# [11] = target: T6, ERF (Homo sapiens, UniProt P50548 1-548); conditions: protein: recombinant; tags: N-terminal GST; dsDNA, one strand shown
# T6 sequence: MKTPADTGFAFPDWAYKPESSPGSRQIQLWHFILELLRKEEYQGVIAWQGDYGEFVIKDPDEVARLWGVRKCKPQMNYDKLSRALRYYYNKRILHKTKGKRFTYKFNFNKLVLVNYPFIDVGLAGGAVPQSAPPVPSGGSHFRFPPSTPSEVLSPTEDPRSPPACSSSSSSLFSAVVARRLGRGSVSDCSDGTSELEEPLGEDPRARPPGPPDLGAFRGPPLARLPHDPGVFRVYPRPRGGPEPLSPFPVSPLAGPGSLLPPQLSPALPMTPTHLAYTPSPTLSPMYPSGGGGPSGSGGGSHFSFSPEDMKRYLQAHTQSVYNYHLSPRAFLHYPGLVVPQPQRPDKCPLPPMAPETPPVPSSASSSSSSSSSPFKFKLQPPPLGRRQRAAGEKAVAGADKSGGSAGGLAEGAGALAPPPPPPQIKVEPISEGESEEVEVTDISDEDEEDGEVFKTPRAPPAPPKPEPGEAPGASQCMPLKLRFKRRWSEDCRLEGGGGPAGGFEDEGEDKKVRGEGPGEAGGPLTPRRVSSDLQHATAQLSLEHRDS
# Summary of the method: as §1
# [12] = target: T7, ETV3L (Homo sapiens, UniProt Q6ZN32 1-361); conditions: protein: recombinant; tags: N-terminal GST; dsDNA, one strand shown
# T7 sequence: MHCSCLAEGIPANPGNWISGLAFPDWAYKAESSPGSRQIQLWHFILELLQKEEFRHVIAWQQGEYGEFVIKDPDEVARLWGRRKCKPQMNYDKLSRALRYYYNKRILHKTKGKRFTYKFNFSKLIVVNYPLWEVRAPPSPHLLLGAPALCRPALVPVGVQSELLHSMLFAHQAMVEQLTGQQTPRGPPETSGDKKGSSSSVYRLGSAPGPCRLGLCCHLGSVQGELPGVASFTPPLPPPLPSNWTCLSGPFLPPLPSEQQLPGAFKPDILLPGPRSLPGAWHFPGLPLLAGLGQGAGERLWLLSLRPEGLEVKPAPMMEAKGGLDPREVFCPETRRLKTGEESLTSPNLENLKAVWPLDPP
# Summary of the method: as §1
# [13] = target: T8, ETS2 (Homo sapiens, UniProt P15036 1-469); conditions: protein: recombinant; tags: N-terminal GST; dsDNA, one strand shown
# T8 sequence: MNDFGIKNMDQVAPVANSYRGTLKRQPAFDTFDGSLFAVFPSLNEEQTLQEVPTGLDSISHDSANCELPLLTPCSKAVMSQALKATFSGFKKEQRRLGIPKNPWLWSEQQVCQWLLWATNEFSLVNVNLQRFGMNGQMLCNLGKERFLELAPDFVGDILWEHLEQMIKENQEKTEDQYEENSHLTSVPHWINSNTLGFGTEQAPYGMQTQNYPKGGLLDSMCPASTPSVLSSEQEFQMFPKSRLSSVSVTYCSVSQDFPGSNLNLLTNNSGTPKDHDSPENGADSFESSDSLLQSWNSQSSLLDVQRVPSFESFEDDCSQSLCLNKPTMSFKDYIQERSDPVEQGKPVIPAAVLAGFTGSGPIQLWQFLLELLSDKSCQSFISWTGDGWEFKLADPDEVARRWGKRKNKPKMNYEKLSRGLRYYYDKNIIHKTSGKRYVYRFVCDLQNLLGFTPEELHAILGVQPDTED
# Summary of the method: as §1
# [14] = target: T9, SPDEF (Homo sapiens, UniProt O95238 1-335); conditions: protein: recombinant; tags: N-terminal GST; dsDNA, one strand shown
# T9 sequence: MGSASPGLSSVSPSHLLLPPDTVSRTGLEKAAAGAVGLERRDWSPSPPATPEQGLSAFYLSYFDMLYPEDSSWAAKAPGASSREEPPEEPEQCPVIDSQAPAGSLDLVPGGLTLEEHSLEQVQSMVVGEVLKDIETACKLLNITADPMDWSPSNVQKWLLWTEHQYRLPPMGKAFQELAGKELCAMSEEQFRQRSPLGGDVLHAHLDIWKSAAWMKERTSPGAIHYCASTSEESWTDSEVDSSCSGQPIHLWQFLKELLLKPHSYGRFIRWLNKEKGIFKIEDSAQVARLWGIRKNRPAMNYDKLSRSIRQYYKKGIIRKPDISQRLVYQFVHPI
# Summary of the method: as §1
# [15] = target: T10, ETV7 (Homo sapiens, UniProt Q9Y603 1-341); conditions: protein: recombinant; tags: N-terminal GST; dsDNA, one strand shown
# T10 sequence: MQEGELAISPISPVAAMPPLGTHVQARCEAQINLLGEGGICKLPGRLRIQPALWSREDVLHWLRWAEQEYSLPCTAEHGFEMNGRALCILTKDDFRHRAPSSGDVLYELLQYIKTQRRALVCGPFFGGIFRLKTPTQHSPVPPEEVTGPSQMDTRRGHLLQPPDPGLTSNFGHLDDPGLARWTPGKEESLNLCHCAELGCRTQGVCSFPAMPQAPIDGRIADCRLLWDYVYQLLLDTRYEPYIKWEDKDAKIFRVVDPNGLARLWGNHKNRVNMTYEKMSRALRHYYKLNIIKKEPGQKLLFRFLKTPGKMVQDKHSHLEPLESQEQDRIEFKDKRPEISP
# Summary of the method: as §1
# [16] = target: T11, ELF5 (Homo sapiens, UniProt Q9UKW6-2 1-255); conditions: protein: recombinant; tags: N-terminal GST; dsDNA, one strand shown
# T11 sequence: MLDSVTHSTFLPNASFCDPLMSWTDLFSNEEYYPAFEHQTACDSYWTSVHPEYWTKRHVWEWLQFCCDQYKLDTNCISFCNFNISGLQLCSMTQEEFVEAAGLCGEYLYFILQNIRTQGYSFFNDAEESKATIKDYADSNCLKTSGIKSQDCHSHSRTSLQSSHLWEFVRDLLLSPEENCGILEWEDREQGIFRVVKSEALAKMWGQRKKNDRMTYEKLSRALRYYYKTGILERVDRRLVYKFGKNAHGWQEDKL
# Summary of the method: as §1
# [17] = target: T12, ETV3 (Homo sapiens, UniProt P41162-2 1-143); conditions: protein: recombinant; tags: N-terminal GST; dsDNA, one strand shown
# T12 sequence: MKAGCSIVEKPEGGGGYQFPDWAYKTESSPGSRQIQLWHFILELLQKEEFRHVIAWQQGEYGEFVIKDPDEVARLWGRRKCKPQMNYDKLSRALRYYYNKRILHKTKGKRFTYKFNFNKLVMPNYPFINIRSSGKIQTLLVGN
# Summary of the method: as §1
# [18] = target: ETV6 (Homo sapiens, UniProt P41212 1-452); conditions: protein: recombinant; tags: N-terminal GST; dsDNA, one strand shown
# Sequence of ETV6 (P41212 whole entry): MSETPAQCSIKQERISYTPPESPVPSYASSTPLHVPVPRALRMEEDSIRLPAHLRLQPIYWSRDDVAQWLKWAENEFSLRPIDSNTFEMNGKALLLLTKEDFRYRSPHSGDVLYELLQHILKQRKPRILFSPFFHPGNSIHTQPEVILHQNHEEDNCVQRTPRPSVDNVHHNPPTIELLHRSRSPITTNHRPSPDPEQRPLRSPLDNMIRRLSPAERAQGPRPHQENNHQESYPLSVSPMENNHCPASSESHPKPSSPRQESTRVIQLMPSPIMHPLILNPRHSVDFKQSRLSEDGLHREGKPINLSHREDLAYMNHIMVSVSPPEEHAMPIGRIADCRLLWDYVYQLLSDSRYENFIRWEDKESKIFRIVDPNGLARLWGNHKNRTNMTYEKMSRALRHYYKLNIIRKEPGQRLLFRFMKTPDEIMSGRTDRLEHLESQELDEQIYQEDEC
# Summary of the method: as §1
sequence,measurement,setting,value
TCGCTC,binding signal,[1],"1.23 fold enrichment (6-mer frequency, TF over GST control)"
same,binding signal,[2],"1.24 fold enrichment (6-mer frequency, TF over GST control)"
same,binding signal,[3],"1.25 fold enrichment (6-mer frequency, TF over GST control)"
same,binding signal,[4],"1.24 fold enrichment (6-mer frequency, TF over GST control)"
same,binding signal,[5],"1.31 fold enrichment (6-mer frequency, TF over GST control)"
same,binding signal,[6],"1.29 fold enrichment (6-mer frequency, TF over GST control)"
same,binding signal,[7],"1.22 fold enrichment (6-mer frequency, TF over GST control)"
same,binding signal,[8],"1.4 fold enrichment (6-mer frequency, TF over GST control)"
same,binding signal,[9],"1.12 fold enrichment (6-mer frequency, TF over GST control)"
same,binding signal,[10],"1.38 fold enrichment (6-mer frequency, TF over GST control)"
same,binding signal,[11],"1.35 fold enrichment (6-mer frequency, TF over GST control)"
same,binding signal,[12],"1.37 fold enrichment (6-mer frequency, TF over GST control)"
same,binding signal,[13],"1.32 fold enrichment (6-mer frequency, TF over GST control)"
same,binding signal,[14],"1.19 fold enrichment (6-mer frequency, TF over GST control)"
same,binding signal,[15],"1.02 fold enrichment (6-mer frequency, TF over GST control)"
same,binding signal,[16],"1.25 fold enrichment (6-mer frequency, TF over GST control)"
same,binding signal,[17],"1.11 fold enrichment (6-mer frequency, TF over GST control)"
same,binding signal,[18],"1.28 fold enrichment (6-mer frequency, TF over GST control)"

# Source: article PMC7862700, “An all-to-all approach to the identification of sequence-specific readers for epigenetic DNA modifications on cytosine”
